High-throughput results (PubChem BioAssay)
WT yeast gro inh = growth inhibition of WT strain, primary screen, mitochondrial fusion inhibitor project, WT and mutant strains, chemical genetic | mitochondrial fusion phenotypic screen | AID 1362, 2008 | hit rate 2.1% among 190,000 | inhibition, % at 10 µM; in the data active = inhibition above about 58%; tested in S. cerevisiae
Lmaj promast = Leishmania major promastigote growth inhibition, primary screen | Leishmania major promastigotes, resazurin fluorescence viability | inhibition, % at 10 µM | hit rate 9% among 200,000 | AID 1063, 2008; in the data active = inhibition above about 50%;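 note: promastigotes grown with compound for 44 hours at 28 °C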
CHOP inh = inhibitors of CHOP promoter induction, primary screen, cell-based, unfolded protein response, luciferase reporter; inhibition, % at 10 µM; hit rate 3.8% among 220,000; CHO-K1 CHOP-promoter luciferase, tunicamycin-induced, 15-18 h; AID 2732, 2010;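 active = compounds that reduced the stress-induced luciferase reporter signal by more than about 70% of percent inhibition, limit read from the data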;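 note: 0% = tunicamycin plus vehicle and 100% = wells without tunicamycin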
Arbovirus anti = antivirals against arbovirus infection, primary screen, cell-based, full library, 10K replicate subset. inhibition, % at 10 µM. arbovirus infection cell-based antiviral screen. hit rate 0.37% among 200,000; in the data active = inhibition above about 30%
* marks the source's active call; other numbers are inactive results. Shown are actives, neighbours in structure and some others; about 12% of the full set was active somewhere.

Results for CN1CCN(c2nc(NCCOC34CC5CC(CC(C5)C3)C4)nc(OCC(F)(F)F)n2)CC1 ?
WT yeast gro inh: 83*; Lmaj promast: 42; CHOP inh: 63; Arbovirus anti: -28

What do the screens show for `Cc1ccccc1C(=O)NC1CCN(C(=O)N(c2ccccc2)c2ccccc2)CC1`?
WT yeast gro inh: -8; Lmaj promast: 18; CHOP inh: -24; Arbovirus anti: 9

Results for Cc1cc2ccccn2c1C(=O)c1ccc(NN)c([N+](=O)[O-])c1 ?
WT yeast gro inh: 3; Lmaj promast: -2; CHOP inh: 2; Arbovirus anti: -7

How did COc1cc(NC(=O)C(=O)NNC(=O)C2CCCCC2)c(OC)cc1Cl do in these assays?
WT yeast gro inh: -10; Lmaj promast: 19; CHOP inh: 85*; Arbovirus anti: -7

Results for Cc1cccc2cc(C(c3nnnn3Cc3ccc4c(c3)OCO4)N3CCCC3)c(=O)[nH]c12 (stereo not given) ?
WT yeast gro inh: -15; Lmaj promast: 11; CHOP inh: 47; Arbovirus anti: -5

Results for C#CCSc1nnnn1-c1ccc(OCC)cc1 ?
CHOP inh: -3

What do the screens show for `NCCCCCc1nnc(SCc2ccc(Cl)c(Cl)c2)o1`?
WT yeast gro inh: 18; Lmaj promast: 100*; CHOP inh: 26; Arbovirus anti: -25

What do the screens show for `CC1(C)Oc2ccc3ccc(=O)oc3c2/C(=C/Nc2ccccn2)C1=O`?
WT yeast gro inh: 6; Lmaj promast: -2; CHOP inh: 92*; Arbovirus anti: -8

Results for COc1ccc(NC(=S)NCc2ccc3c(c2)OCO3)cc1 ?
WT yeast gro inh: 3; Lmaj promast: -2; CHOP inh: 5; Arbovirus anti: 4

What do the screens show for `Cc1ccc(C(C)C)c(OCC(=O)NN=C2CCCCCCC2)c1`?
WT yeast gro inh: 12; Lmaj promast: -7; CHOP inh: 83*; Arbovirus anti: -9

How did Cc1ccc(C(C)C)cc1OCC(=O)N/N=C/c1ccc2c(c1)OCCO2 do in these assays?
WT yeast gro inh: 77*; Lmaj promast: 90*; CHOP inh: 22; Arbovirus anti: -5

What do the screens show for `CCOC(=O)C1CCCN(C/C=C/c2ccccc2[N+](=O)[O-])C1` (stereo not given)?
WT yeast gro inh: 2; Lmaj promast: 85*; CHOP inh: -29; Arbovirus anti: 5

What do the screens show for `C=CCn1c(SCC(=O)OCC)nc(C(F)(F)F)cc1=O`?
WT yeast gro inh: -19; Lmaj promast: -4; CHOP inh: 16; Arbovirus anti: 7

Results for O=C1N/C(=N/O)S/C1=C/c1cccc([N+](=O)[O-])c1 ?
WT yeast gro inh: 7; Lmaj promast: -2; CHOP inh: -10; Arbovirus anti: -5

What do the screens show for `O=C(Nc1nc2ccccc2[nH]1)C1CCCC1`?
WT yeast gro inh: 1; Lmaj promast: 21; CHOP inh: -3; Arbovirus anti: -8

Results for COc1ccc2nc(NC(=O)C(NS(=O)(=O)c3cccs3)C(C)C)sc2c1 (stereo not given) ?
WT yeast gro inh: 6; Lmaj promast: 89*; CHOP inh: -12; Arbovirus anti: -4

How did CCC(C)[C@@H](N)C(=O)N/N=C/c1cccc2nccnc12 (stereo not given in full) do in these assays?
CHOP inh: 5

Results for O=C(NC1CCCCC1)C(c1cccnc1)N(C(=O)CCl)c1cccc(Cl)c1 (stereo not given) ?
WT yeast gro inh: -8; Lmaj promast: 100*; CHOP inh: 109*; Arbovirus anti: -26

Results for COc1ccc(C=O)cc1COc1c(F)c(F)cc(F)c1F ?
WT yeast gro inh: -11; Lmaj promast: 99*; CHOP inh: 45; Arbovirus anti: 6

Results for O=C(Nn1c(-c2ccccc2)nc2ccccc2c1=O)C1CCC1 ?
WT yeast gro inh: 70*; Lmaj promast: 3; CHOP inh: 5; Arbovirus anti: -1

How did O=[N+]([O-])c1cc2c(cc1/C=N/n1cnnc1)OCO2 do in these assays?
WT yeast gro inh: -1; Lmaj promast: 4; CHOP inh: 6; Arbovirus anti: -4

Results for OCCNCCCCOc1cccc(Br)c1 ?
WT yeast gro inh: -8; Lmaj promast: 89*; CHOP inh: 8; Arbovirus anti: -13

How did COc1cc(NC(=O)Nc2ccc3c(c2)OCO3)cc(OC)c1OC do in these assays?
WT yeast gro inh: -12; Lmaj promast: -6; CHOP inh: -8; Arbovirus anti: -5

Results for Fc1cccc(-c2cc3nc4c(c(NCc5ccco5)n3n2)CCCC4)c1 ?
WT yeast gro inh: 83*; Lmaj promast: 87*; CHOP inh: 18; Arbovirus anti: 5

How did c1ccc(COCCN2CCN(CCOCc3ccccc3)CC2)cc1 do in these assays?
WT yeast gro inh: 10; Lmaj promast: 95*; CHOP inh: 31; Arbovirus anti: -5

Results for CCOC(=O)N1CCC(Nc2cccc(SC)c2)CC1 ?
WT yeast gro inh: 7; Lmaj promast: 96*; CHOP inh: 4; Arbovirus anti: 16

How did CC1CCN(C(=O)Cn2c(=O)n(CCc3ccccc3)c(=O)c3ccccc32)CC1 do in these assays?
WT yeast gro inh: 8; Lmaj promast: -5; CHOP inh: 88*; Arbovirus anti: 1

Results for COc1ccc(/C=C(/C(=O)NCc2ccccc2)c2ccccc2)cc1 ?
WT yeast gro inh: 33; Lmaj promast: 92*; CHOP inh: 30; Arbovirus anti: -25

Results for CCn1c(SCC(=O)Nc2nccs2)nnc1-c1ccc(S(=O)(=O)N2CCCCC2)cc1 ?
WT yeast gro inh: -8; Lmaj promast: 56*; CHOP inh: -4; Arbovirus anti: 5

Results for Cc1ccc(C(C[N+](=O)[O-])Sc2ccc(N)cc2)cc1 (stereo not given) ?
CHOP inh: -9

How did NC1=NC(=O)/C(=C\c2cccnc2)S1 do in these assays?
WT yeast gro inh: -18; Lmaj promast: 0; CHOP inh: 39; Arbovirus anti: 20

How did O=C1Cc2ccccc2C(=O)N1Cc1ccccc1 do in these assays?
WT yeast gro inh: -1; Lmaj promast: 2; CHOP inh: -25; Arbovirus anti: -8

Results for CC(C)COP(=O)(OCC(C)C)C(Nc1ccccc1)c1ccc2c(c1)OCO2 (stereo not given) ?
WT yeast gro inh: 32; Lmaj promast: 4; CHOP inh: 76*; Arbovirus anti: -12

How did CCCCCC(=O)N1CCCC(c2nc(-c3ccc(OC)cc3)no2)C1 (stereo not given) do in these assays?
WT yeast gro inh: 26; Lmaj promast: 7; CHOP inh: 42; Arbovirus anti: -1

Results for CCN(Cc1cc(OC)c(OC)c(OC)c1)C(=S)Nc1cccc(SC)c1 ?
CHOP inh: 18

What do the screens show for `CCn1c(SCC(=O)Nc2ccc3c(c2)c2ccccc2n3CC)nnc1-c1ccco1`?
WT yeast gro inh: -3; Lmaj promast: 72*; CHOP inh: 8; Arbovirus anti: 11

Results for C=CCc1cc(C(=O)N2CCCCC2)ccc1O ?
WT yeast gro inh: 10; Lmaj promast: 6; CHOP inh: 31; Arbovirus anti: 10
